# Data published in PubChem BioAssay (NCI).
# The panel holds about 79,000 compounds, 15% with a hit somewhere; the sample as a whole holds those more often. Values without a mark were called inactive. The source made the active and inactive calls. Rule as the data show it: active = growth inhibition above about 70%; inactive = the rest.
# Key:
# [1] = NCI Yeast Anticancer Drug Screen. Data for the rad52 strain (AID 147);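 also: 0% = growth of vehicle-treated control cultures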; conditions: S. cerevisiae rad52 mutant growth inhibition, hits give high values
# Method in brief: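 Growth of repair-deficient yeast cells was compared between compound-treated and vehicle-treated cultures to give percent inhibition.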
# [2] = NCI Yeast Anticancer Drug Screen. Data for the rad50EPP+ strain (AID 151);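 also: 0% = growth of vehicle-treated control cultures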; conditions: S. cerevisiae rad50 mutant strain, hits give high values
# Method in brief: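 Measured: growth inhibition of rad50EPP+ yeast. Reference: vehicle-treated controls. Screen uses strains with defined genetic alterations in DNA damage repair or cell cycle control.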
# [3] = NCI Yeast Anticancer Drug Screen. Data for the mgt1 strain (AID 153); conditions: S. cerevisiae mgt1 mutant growth inhibition, hits give high values
# Method in brief: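 Compounds were applied to mgt1 mutant yeast, and growth was then compared against vehicle-treated control cultures to give percent inhibition.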
# [4] = NCI Yeast Anticancer Drug Screen. Data for the rad50 strain (AID 155);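 also: 0% = growth of vehicle-only cultures of the same strain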; conditions: S. cerevisiae rad50 strain growth inhibition, hits give high values
# Method in brief: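 Growth of the mutant yeast was measured after compound exposure and referenced to vehicle-treated cultures.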
# [5] = NCI Yeast Anticancer Drug Screen. Data for the mec2-1 strain (AID 157); conditions: S. cerevisiae mec2-1 strain, hits give high values
# Method in brief: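 Compounds were applied to mec2-1 yeast cells. Their growth was then compared with that of vehicle-treated cultures to give growth inhibition.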
# [6] = NCI Yeast Anticancer Drug Screen. Data for the rad14 strain (AID 159);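 also: 0% = growth of vehicle-treated control cultures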; conditions: S. cerevisiae rad14 strain growth inhibition, hits give high values
# Method in brief: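 Here, inhibition of yeast growth was measured after compound exposure, using a strain with a genetic defect in DNA damage repair and vehicle-treated cultures as the reference.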
# [7] = NCI Yeast Anticancer Drug Screen. Data for the sgs1 mgt1 strain (AID 161);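 also: 0% = growth of cultures given vehicle only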; conditions: S. cerevisiae sgs1 mgt1 strain, hits give high values
# Method in brief: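 Compounds are added to genetically altered yeast, and growth is compared with cultures given vehicle alone to give percent inhibition.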
# [8] = NCI Yeast Anticancer Drug Screen. Data for the CLN2oe strain (AID 163);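 also: 0% = growth of vehicle-only control cultures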; conditions: S. cerevisiae CLN2oe strain, hits give high values
# Method in brief: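 Cells of an engineered yeast line with disturbed cell-cycle regulation are treated with compound. Inhibition of growth is then calculated relative to the vehicle-treated reference.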
# [9] = NCI Yeast Anticancer Drug Screen. Data for the cln2 rad14 strain (AID 165);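 also: 0% = growth equal to vehicle treated cultures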; conditions: S. cerevisiae cln2 rad14 strain, hits give high values
# Method in brief: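 Strain: cln2 rad14 yeast, altered in cell cycle control and DNA damage repair. Read-out: growth inhibition vs vehicle.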
# [10] = NCI Yeast Anticancer Drug Screen. Data for the bub3 strain (AID 167); conditions: S. cerevisiae bub3 mutant strain, hits give high values
# Method in brief: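 Whole-cell yeast assay. The mutant strain was incubated with compounds, and growth inhibition was determined by comparison with vehicle-treated cells.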
# [11] = NCI Yeast Anticancer Drug Screen. Data for the wt2 strain (AID 169);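 also: 0% = growth of vehicle-treated yeast cultures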; conditions: S. cerevisiae wt2 strain growth inhibition, hits give high values
# Method in brief: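 Growth of compound-treated yeast is measured and expressed as inhibition relative to vehicle-only controls.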
# [12] = NCI Yeast Anticancer Drug Screen. Data for the mlh1 strain (AID 171);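 also: 0% = growth of vehicle-treated control cultures of the same strain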; conditions: S. cerevisiae mlh1 strain growth inhibition, hits give high values
# Method in brief: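 Test agents were incubated with yeast bearing a defined DNA damage repair or cell cycle control alteration; values are growth inhibition normalised to vehicle-treated cultures.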
# [13] = NCI Yeast Anticancer Drug Screen. Data for the sgs1 strain (AID 173);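 also: 0% = growth of vehicle-only control cultures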; conditions: S. cerevisiae sgs1 mutant, hits give high values
# Method in brief: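 Strain with an altered DNA repair or cell cycle pathway exposed to compound. Growth then measured. Value = inhibition versus vehicle control.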
# [14] = NCI Yeast Anticancer Drug Screen. Data for the mlh1 rad18 strain (AID 175); conditions: S. cerevisiae mlh1 rad18 strain growth inhibition, hits give high values
# Method in brief: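 A repair-deficient yeast strain is exposed to test compound, and growth is scored relative to vehicle-treated controls.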
# [15] = NCI Yeast Anticancer Drug Screen. Data for the rad18 strain (AID 177); conditions: S. cerevisiae rad18 mutant growth inhibition, hits give high values
# Method in brief: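 DNA-repair-defective yeast; compound treatment; growth inhibition scored against vehicle.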
# [16] = NCI Yeast Anticancer Drug Screen. Data for the wt1 strain (AID 149);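 also: 0% = growth of vehicle-treated wt1 cultures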; conditions: S. cerevisiae wt1 strain (SPY 50644) growth inhibition, hits give high values
# Method in brief: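 Measured: growth of wt1 yeast under compound versus vehicle treatment, reported as inhibition.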
# [17] = at 5.0 µM (retest, dose inferred, filed as 0.5)
# [18] = at 50.0 µM (retest, dose inferred, filed as 5.0)
smiles,measurement,setting,value
CCOC(=O)c1cc(-c2ccc(Cl)cc2)c([N+](=O)[O-])n1C,growth inhibition,[1]; at 1.2 µM,12%
same,growth inhibition,[1]; at 3.7 µM,24%
same,growth inhibition,[1]; at 11.0 µM,41%
same,growth inhibition,[1]; at 33.0 µM,90% (active)
same,growth inhibition,[1]; at 100.0 µM,96% (active)
same,growth inhibition,[2]; at 1.2 µM,16%
same,growth inhibition,[2]; at 3.7 µM,23%
same,growth inhibition,[2]; at 11.0 µM,48%
same,growth inhibition,[2]; at 33.0 µM,78% (active)
same,growth inhibition,[2]; at 100.0 µM,93% (active)
same,growth inhibition,[3]; at 1.2 µM,-10%
same,growth inhibition,[3]; at 3.7 µM,-2%
same,growth inhibition,[3]; at 11.0 µM,1%
same,growth inhibition,[3]; at 33.0 µM,84% (active)
same,growth inhibition,[3]; at 100.0 µM,96% (active)
same,growth inhibition,[4]; at 1.2 µM,9%
same,growth inhibition,[4]; at 3.7 µM,26%
same,growth inhibition,[4]; [17],-12%
same,growth inhibition,[4]; at 11.0 µM,34%
same,growth inhibition,[4]; at 33.0 µM,89% (active)
same,growth inhibition,[4]; [18],97% (active)
same,growth inhibition,[4]; at 50.0 µM,88.4% (active)
same,growth inhibition,[4]; at 100.0 µM,95% (active)
same,growth inhibition,[5]; at 1.2 µM,15%
same,growth inhibition,[5]; at 3.7 µM,23%
same,growth inhibition,[5]; [17],-8%
same,growth inhibition,[5]; at 11.0 µM,23%
same,growth inhibition,[5]; at 33.0 µM,96% (active)
same,growth inhibition,[5]; [18],96% (active)
same,growth inhibition,[5]; at 50.0 µM,90.3% (active)
same,growth inhibition,[5]; at 100.0 µM,96% (active)
same,growth inhibition,[6]; at 1.2 µM,-8%
same,growth inhibition,[6]; at 3.7 µM,-4%
same,growth inhibition,[6]; at 11.0 µM,11%
same,growth inhibition,[6]; at 33.0 µM,76% (active)
same,growth inhibition,[6]; at 100.0 µM,95% (active)
same,growth inhibition,[7]; [17],10%
same,growth inhibition,[7]; [18],50%
same,growth inhibition,[7]; at 50.0 µM,91.7% (active)
same,growth inhibition,[8]; at 1.2 µM,10%
same,growth inhibition,[8]; at 3.7 µM,-3%
same,growth inhibition,[8]; at 11.0 µM,7%
same,growth inhibition,[8]; at 33.0 µM,60%
same,growth inhibition,[8]; at 100.0 µM,96% (active)
same,growth inhibition,[9]; [17],15%
same,growth inhibition,[9]; [18],95% (active)
same,growth inhibition,[9]; at 50.0 µM,89% (active)
same,growth inhibition,[10]; at 1.2 µM,-6%
same,growth inhibition,[10]; at 3.7 µM,-29%
same,growth inhibition,[10]; [17],-22%
same,growth inhibition,[10]; at 11.0 µM,-9%
same,growth inhibition,[10]; at 33.0 µM,74% (active)
same,growth inhibition,[10]; [18],97% (active)
same,growth inhibition,[10]; at 50.0 µM,85.3% (active)
same,growth inhibition,[10]; at 100.0 µM,95% (active)
same,growth inhibition,[11]; at 1.2 µM,6%
same,growth inhibition,[11]; at 3.7 µM,13%
same,growth inhibition,[11]; at 11.0 µM,13%
same,growth inhibition,[11]; at 33.0 µM,70% (active)
same,growth inhibition,[11]; at 100.0 µM,97% (active)
same,growth inhibition,[12]; at 1.2 µM,28%
same,growth inhibition,[12]; at 3.7 µM,36%
same,growth inhibition,[12]; at 11.0 µM,56%
same,growth inhibition,[12]; at 33.0 µM,94% (active)
same,growth inhibition,[12]; at 100.0 µM,96% (active)
same,growth inhibition,[13]; at 1.2 µM,27%
same,growth inhibition,[13]; at 3.7 µM,29%
same,growth inhibition,[13]; at 11.0 µM,58%
same,growth inhibition,[13]; at 33.0 µM,97% (active)
same,growth inhibition,[13]; at 100.0 µM,98% (active)
same,growth inhibition,[14]; [17],45%
same,growth inhibition,[14]; [18],97% (active)
same,growth inhibition,[14]; at 50.0 µM,87.9% (active)
same,growth inhibition,[15]; at 1.2 µM,3%
same,growth inhibition,[15]; at 3.7 µM,37%
same,growth inhibition,[15]; at 11.0 µM,71% (active)
same,growth inhibition,[15]; at 33.0 µM,95% (active)
same,growth inhibition,[15]; at 100.0 µM,96% (active)
CSC1=NNC(SC)=NN1,growth inhibition,[1]; at 1.2 µM,-13%
same,growth inhibition,[1]; at 3.7 µM,-5%
same,growth inhibition,[1]; at 11.0 µM,3%
same,growth inhibition,[1]; at 33.0 µM,70% (active)
same,growth inhibition,[1]; at 100.0 µM,98% (active)
same,growth inhibition,[16]; at 1.2 µM,-7%
same,growth inhibition,[16]; at 3.7 µM,-9%
same,growth inhibition,[16]; at 11.0 µM,-6%
same,growth inhibition,[16]; at 33.0 µM,51%
same,growth inhibition,[16]; at 100.0 µM,99% (active)
same,growth inhibition,[3]; at 1.2 µM,12%
same,growth inhibition,[3]; at 3.7 µM,14%
same,growth inhibition,[3]; at 11.0 µM,12%
same,growth inhibition,[3]; at 33.0 µM,83% (active)
same,growth inhibition,[3]; at 100.0 µM,99% (active)
same,growth inhibition,[4]; at 1.2 µM,-4%
same,growth inhibition,[4]; at 3.7 µM,0%
same,growth inhibition,[4]; [17],49%
same,growth inhibition,[4]; at 11.0 µM,15%
same,growth inhibition,[4]; at 33.0 µM,66%
same,growth inhibition,[4]; [18],41%
same,growth inhibition,[4]; at 50.0 µM,59.9%
same,growth inhibition,[4]; at 100.0 µM,97% (active)
same,growth inhibition,[5]; at 1.2 µM,-4%
same,growth inhibition,[5]; at 3.7 µM,-22%
same,growth inhibition,[5]; [17],44%
same,growth inhibition,[5]; at 11.0 µM,15%
same,growth inhibition,[5]; at 33.0 µM,89% (active)
same,growth inhibition,[5]; [18],41%
same,growth inhibition,[5]; at 50.0 µM,44.4%
same,growth inhibition,[5]; at 100.0 µM,99% (active)
same,growth inhibition,[6]; at 1.2 µM,-16%
same,growth inhibition,[6]; at 3.7 µM,-4%
same,growth inhibition,[6]; at 11.0 µM,36%
same,growth inhibition,[6]; at 33.0 µM,87% (active)
same,growth inhibition,[6]; at 100.0 µM,98% (active)
same,growth inhibition,[7]; [17],-1%
same,growth inhibition,[7]; [18],100% (active)
same,growth inhibition,[7]; at 50.0 µM,58.5%
same,growth inhibition,[8]; at 1.2 µM,-8%
same,growth inhibition,[8]; at 3.7 µM,17%
same,growth inhibition,[8]; at 11.0 µM,15%
same,growth inhibition,[8]; at 33.0 µM,46%
same,growth inhibition,[8]; at 100.0 µM,99% (active)
same,growth inhibition,[9]; [17],61%
same,growth inhibition,[9]; [18],99% (active)
same,growth inhibition,[9]; at 50.0 µM,30.9%
same,growth inhibition,[10]; at 1.2 µM,-12%
same,growth inhibition,[10]; at 3.7 µM,6%
same,growth inhibition,[10]; [17],45%
same,growth inhibition,[10]; at 11.0 µM,54%
same,growth inhibition,[10]; at 33.0 µM,89% (active)
same,growth inhibition,[10]; [18],99% (active)
same,growth inhibition,[10]; at 50.0 µM,68.8%
same,growth inhibition,[10]; at 100.0 µM,99% (active)
same,growth inhibition,[11]; at 1.2 µM,-2%
same,growth inhibition,[11]; at 3.7 µM,1%
same,growth inhibition,[11]; at 11.0 µM,4%
same,growth inhibition,[11]; at 33.0 µM,61%
same,growth inhibition,[11]; at 100.0 µM,99% (active)
